Source: PubChem (National Center for Advancing Translational Sciences (NCATS))
Hits are enriched below; roughly 4.6% of the tested compounds scored in any of these assays.
TRHR PAM = allosteric enhancers of human TRH receptor; hit rate 0.66% among 360,000; TRHR cells, fluo-8 calcium fluorescence, EC20 TRH enhancement; enhancement, % at 2 µM; P34981; in the data active = enhancement above about 30%; note: 0% is about no effect
Target sequence (P34981 whole entry, looked up): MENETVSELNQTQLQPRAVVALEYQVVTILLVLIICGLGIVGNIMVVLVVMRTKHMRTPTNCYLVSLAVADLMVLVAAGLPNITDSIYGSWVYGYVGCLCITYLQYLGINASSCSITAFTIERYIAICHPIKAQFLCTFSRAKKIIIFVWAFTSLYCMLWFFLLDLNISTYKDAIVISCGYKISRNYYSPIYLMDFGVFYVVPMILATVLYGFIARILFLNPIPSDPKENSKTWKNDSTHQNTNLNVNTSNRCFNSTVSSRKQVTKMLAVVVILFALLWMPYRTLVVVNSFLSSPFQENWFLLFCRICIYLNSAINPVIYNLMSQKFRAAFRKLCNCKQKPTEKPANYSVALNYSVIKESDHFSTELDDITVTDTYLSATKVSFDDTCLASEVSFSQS
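Enhancer read-out: after compound pinning and an initial kinetic agonist-mode read, an EC20 of TRH (10 nM final) was injected and fluo-8 calcium signal (Ex 480/Em 530) followed at 1 s/cycle for 100 cycles in TRHR-expressing cells.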
D1 antag = antagonists of human D1 dopamine receptor | HEK293 TREx D1 cells, calcium flux, dopamine EC80; stronger effect = lower value | activity change, negative = inhibition, % at 10 µM | P21728 | hit rate 3.2% among 360,000; in the data active = activity change below about -30%; note: % is set by controls: 0 for no effect and ±100 for the full control effect
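Antagonism measured as reduced calcium response to an EC80 dopamine addition following 180 s compound pre-read; cells were inducible HEK293 Trex D1 plated overnight at 30 C, read kinetically at 1 cycle/sec.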
D1 agonist = activates the human D1 dopamine receptor; hit rate 1% among 360,000; HEK293 T-REx D1 cells, calcium flux, agonist mode; activation, % at 2 µM; AID 504660; note: 0% is about no effect
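Inducible HEK293 T-REx D1 cells, force-coupled to calcium signalling, were plated at 4000 cells/well with tetracycline and held overnight at 30 C. After no-wash calcium dye loading, compound-evoked calcium rise over 180 s flagged agonists.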
D1 potentiator = potentiators of human D1 dopamine receptor. HEK293 TREx D1 cells, calcium flux, dopamine EC20 potentiation. hit rate 0.036% among 360,000. P21728. potentiation, % at 10 µM; in the data active = potentiation above about 30%; note: 0% is about no effect
TRHR agonist = TRH receptor (human) agonism; P34981; TRHR cells, calcium flux fluo-8, FDSS agonist mode; activation, % at 2 µM; hit rate 0.18% among 360,000; note: 0% is about no effect
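Fluo-8-loaded TRHR cells; 10 s baseline, compound added, kinetic Ca2+ fluorescence read 1/s, agonist mode.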
Active calls of the source: *; . = not tested or not shown. Cut-off read from the data, not from the text of the source, unless noted: active = activation above about 30%; inactive = the rest.

SMILES	TRHR PAM	D1 antag	D1 agonist	D1 potentiator	TRHR agonist
O=C(CCS(=O)(=O)c1cc2c(cc1Cl)NC(=O)CO2)NCc1ccc(Cl)cc1	-4.7	3.9	0.0	-0.7	0.3
COc1ccc(OCCCCn2c(-c3ccc(Cl)cc3)nc3ccccc3c2=O)cc1	-0.9	11.9	1.9	3.0	-0.2
Cc1ccc(CSc2nc3c(c(=O)[nH]2)C(c2ccncc2)C2=C(CCCC2=O)N3)cc1 (stereo unspecified)	-0.8	-48.2*	-3.2	-4.4	0.1
CCN1C(=O)/C(=C/c2cnn(C)c2C)SC1=S	-4.5	-31.6*	2.5	3.6	0.8
COc1ccc(C(=O)COC(=O)CCN2C(=O)C3C4CC(C(Br)C4Br)C3C2=O)cc1 (stereo unspecified)	17.4	5.5	1.4	-4.3	0.1
Clc1ccc(Cn2nnc(-c3ccc(CN4CCOCC4)cc3)n2)cc1	-5.4	4.1	8.9	-4.2	-0.6
CN1CCN(CCCNC(=O)c2ccc(NC(=O)C3=CSCCO3)cc2)CC1	-1.6	36.1	-0.5	-4.8	0.2
CCN(C(=O)C1CCN(S(=O)(=O)c2ccc3c(c2)oc(=O)n3C)CC1)c1cccc(C)c1	-5.5	-39.1*	0.8	.	0.3
CCOc1ccc(C(=O)NCC(c2ccc3c(c2)OCO3)N2CCN(c3ccccc3F)CC2)cc1 (stereo unspecified)	3.9	8.0	3.7	-4.8	0.2
COc1ccc(NC(=O)c2nnn(Cc3ccc(Br)cc3F)c2N)c(OC)c1	4.0	24.8	34.2*	10.9	11.6
COc1ccccc1NC(=O)Cn1c(=O)n(-c2cccc(Cl)c2)c(=O)c2c1c1cc(C)ccc1n2C	-3.7	-4.5	48.2*	2.6	0.5
Cc1ccc(Nc2nc(Cl)nc(NC(C)(C)C)n2)cc1	-6.5	-37.4*	10.9	-1.1	0.7
CC1=NN(c2ccc(Cl)cc2)C(=O)C1	-2.0	17.6	5.9	2.7	0.8
CN(c1ccccc1)S(=O)(=O)c1cccc(C(=O)NCCCN2CCCC2=O)c1	1.7	-14.8	2.0	-2.0	0.3
O=C(Nc1ccc2ncccc2c1)Nc1ccc2ncccc2c1	14.4	-35.6*	1.1	-7.4	0.5
O=C(C1=NN(c2ccccc2)C2C(=O)N(c3ccccc3Cl)C(=O)C12)c1ccccc1 (stereo unspecified)	4.6	-9.5	192.9*	-4.8	58.2*
O=C1CCc2ccc(OCCCCN3CCN(c4cccc(Cl)c4Cl)CC3)cc2N1	-2.3	-43.9*	.	.	-0.3
Nc1nccnc1C(=O)OCC(=O)C12CC3CC(CC(C3)C1)C2	4.1	9.5	0.9	2.2	0.3
COc1ccccc1NS(=O)(=O)c1cccc(NC(=O)Nc2cccc(Cl)c2)c1	-5.8	-38.9*	11.7	-12.8	2.3
Cc1ccc(N(CC(=O)NC2CCCC2)C(=O)CCCC(=O)Nc2ccccn2)cc1C	3.2	-45.8*	0.7	-7.5	-1.9
CC(C)(c1ccccc1)c1ccc(OCCCN2CCNCC2)cc1	1.2	5.7	59.1*	-4.0	1.5
COc1ccc(CNC(=O)[C@@H](NC(=O)C2CCN(S(=O)(=O)c3ccc(C)cc3)CC2)C(C)C)cc1OC	-6.7	-32.6*	-0.4	4.1	-0.7
O=C1OCC2=C1C(c1ccc(F)cc1)CC(=O)N2c1ccc(F)cc1 (stereo unspecified)	-10.6	2.7	2.5	-1.5	-1.2
O=C(CS(=O)(=O)Cc1ccccc1)N1CCN(Cc2ccc3c(c2)OCO3)CC1	0.6	-37.2*	5.1	-0.8	0.0
Cc1cc[n+](-c2[nH]c(=O)sc2/C=N/NC([S-])=Nc2ccccc2)cc1C	3.2	7.7	5.9	-7.2	4.2
SMILES	TRHR PAM	D1 antag	D1 agonist	D1 potentiator	TRHR agonist
O=C(CSc1nnc(NC(=O)c2ccccc2F)s1)Nc1ccccc1F	7.8	-2.2	5.0	-0.2	0.4
O=C1c2cccc3c(N4CCCCC4)ccc(c23)C(=O)N1c1cccc(O)c1	5.0	1.5	300.2*	10.0	73.3*
COc1cc(C(=O)N(CCc2ccccc2)C2=CC3CCC(C2)N3C)cc(OC)c1OC (stereo unspecified)	-1.5	-18.3	2.0	-1.9	0.4
CCn1c(=O)n(CC(=O)Nc2cccc(OC)c2)c(=O)c2ccccc21	1.1	2.9	1.5	-0.4	0.0
Cc1cccc(N2CCN(C(=O)Nc3ccc(F)cc3)CC2C)c1 (stereo unspecified)	-1.5	-10.6	32.6*	-3.0	4.0
Cc1ccc(N(C(C)C(=O)N2CCCC2)S(C)(=O)=O)cc1 (stereo unspecified)	-7.0	-32.1*	1.2	4.3	0.0
Cc1ccc(S(=O)(=O)Nc2cc(-c3ccccc3)nn2C)cc1	0.6	9.2	1.1	-1.9	-0.2
O=C(COc1ccc([N+](=O)[O-])cc1)N1CCC(c2nc3ccccc3s2)CC1	-3.1	-82.1*	6.8	-1.1	0.0
CCN(CC)c1ccc(/C=C(\C#N)C(N)=O)cc1	3.0	7.8	14.1	-1.9	4.5
CC(Sc1nnnn1C1CC1)C(=O)N1CC(=O)Nc2ccccc21 (stereo unspecified)	-7.4	-32.1*	1.5	-2.6	-1.1
C=CCSc1ncc(CO)n1Cc1ccccc1	5.0	-50.2*	-1.0	2.3	-0.7
CC(C)C(=O)Nc1ccc(Sc2ccc(F)cc2)cc1	-2.7	-50.4*	11.2	-9.7	0.5
COc1ccc(C2/C(=C(/O)c3ccc(C)cc3)C(=O)C(=O)N2CCCN2CCOCC2)cc1 (stereo unspecified)	-9.0	-25.4	-0.2	37.3*	0.4
CCOc1ccc(C2c3c(oc4ccc(C)cc4c3=O)C(=O)N2CCCN(C)C)cc1OC (stereo unspecified)	20.7	-18.6	3.8	-1.6	0.5
Cc1cc(=O)[nH]c(N2CCCNCC2)n1	4.8	11.9	6.5	-0.8	0.2
Cc1cc(CNC(=O)COc2ccccc2F)c2ccccc2n1	-0.7	.	13.4	-3.5	-1.7
CC1SC(=NC(=O)C(C)N2C(=O)c3ccccc3C2=O)NC1=O (stereo unspecified)	-5.1	-34.1*	-0.5	-4.2	0.1
N#CCC(=O)Nc1ccc(C(=O)N2CCN(S(=O)(=O)c3ccc4ccccc4c3)CC2)cc1	12.5	-5.2	1.1	-4.2	1.3
CCOc1ccc(N(C)S(=O)(=O)c2ccc3c(c2)C(C)(C)C(=O)N3C)cc1	5.9	-35.5*	1.9	-2.8	-0.6
CCOC(=O)C1CCN(C(=O)c2ccc(C)c(NC(=O)c3nsc4ccccc34)c2)CC1	-3.6	12.7	1.1	1.1	-0.7
O=C(Nc1ccc2oc(-c3ccncc3)nc2c1)c1ccccc1Cl	-0.3	-71.4*	2.5	0.3	-0.2
O=c1c(-c2ccccc2)c(-c2ccccc2)oc2cc(O)cc(O)c12	-9.9	53.1	40.5*	-1.3	-2.8
COc1ccc(C(=O)Nc2nc3n(n2)C(c2ccccc2)C=C(c2ccccc2)N3)cc1 (stereo unspecified)	-4.1	-13.2	31.9*	-4.5	14.1
CCCNS(=O)(=O)c1ccc(NC(=O)Cc2cccs2)cc1	1.7	-32.6*	2.7	-8.0	0.0
C=CCn1c(SCCC)nc(O)cc1=O	-12.2	-26.4	128.2*	-4.8	26.0
O=C(NCc1cccnc1)c1nnc(Cc2ccc(F)cc2)o1	-7.3	-2.2	0.9	-4.5	0.0
CCc1ccc(C(=O)C(C)OC(=O)c2nn(C)c(=O)c3ccccc23)cc1 (stereo unspecified)	8.6	-15.1	34.6*	-8.2	-0.1
Cc1cccc(C)c1NC(=O)CNC(=O)c1ccccc1	-3.8	-31.5*	10.7	.	0.7
O=C(O)Cn1c(SCCOc2ccccc2)nc2ccccc21	-3.0	-20.3	4.3	-5.2	0.5
CCN(CC)C(=O)c1ccccc1NS(=O)(=O)c1ccc(C)cc1	-4.5	5.6	-0.3	0.2	0.1
